Data: ChEMBL document CHEMBL1157539, “Thousands of chemical starting points for antimalarial lead identification” (Nature, 2010)

Each molecule was assayed on Plasmodium falciparum (assay: GSK_TCMDC: Inhibition of Plasmodium falciparum Dd2 in whole red blood cells, using parasite LDH activity as an index of growth. Test compounds present at 2uM).
Assay type: functional
In the case of `NCCc1cccc(-c2cnc3[nH]cc(-c4ccc(C(=O)O)cc4)c3c2)c1.O=C(O)C(F)(F)F`, the Inhibition is reported as 98%.
`Cc1cccc2nc(-c3cccc(-c4ccc(CNCc5cnn(-c6ccccc6)n5)cc4)c3)[nH]c12.O=C(O)C(F)(F)F` was tested, and the Inhibition was 66%.
`COc1ccc2nccc([C@@H](O)CN3CCC(NC(=O)c4ccc(CN5CCN(c6cccc(C)c6)CC5C)cc4)CC3)c2c1` (stereo partly drawn) showed an Inhibition of 86%.

These molecules were tested on HepG2 (assay: GSK_TCMDC: Percent inhibition of human HepG2 cell line. Test compounds present at 10uM.).
Assay type: functional
With `O=C(/C=C/c1ccc(Cl)c(Cl)c1)NCCCCN1CCCN(C(=O)Nc2cc(Cl)cc(Cl)c2)CC1` the Inhibition was 21%.
`Cc1ccc(F)c(CN2CCC(N3CC(c4ccccc4)(c4ccccc4)OC3=O)CC2)c1Cl` was tested, and the Inhibition was 11%.
For `CN(C)CCNC(=O)c1ccc(-c2ccc3c(Nc4ccccc4)c(C(N)=O)cnc3c2)cc1`, the Inhibition was 9%.
`COc1ccc(CNCCc2cccs2)cc1-c1ccc(OC)c(S(=O)(=O)NCCN2CCCC2)c1.O=C(O)C(F)(F)F` gave an Inhibition of 16%.
In the case of `O=C(Nc1ccc(-c2cncc(NCCCN3CCCC3)c2)cc1)c1ccccc1`, the Inhibition is reported as 0%.
Work on `CC(C)(C)c1nn(-c2ccccc2)c2[nH]c(=O)c(CNC3CCCC3)cc12` yielded an Inhibition of 7%.
`O=C(/C=C/c1cccc(OC(F)(F)F)c1)NCCCCCN1CCC(c2c[nH]c3ccccc23)CC1` showed an Inhibition of 27%.
For `O=C(Nc1ccc(N2CCC(Nc3ccccn3)CC2)cc1)c1cnc(Cl)c(Cl)c1.O=C(O)C(F)(F)F`, the Inhibition was 46%.
Molecule `c1ccc(Oc2ccc(Nc3ccnc4cc(-c5ccc(CNCCN6CCOCC6)o5)ccc34)cc2)cc1` has an Inhibition of 20%.
With `COC(=O)C(C)NCC(=O)c1ccccc1.Cl` (stereo not drawn) the Inhibition was 5%.
`CCOC(=O)NC1=NC(=N)N(OCc2ccc(Cl)c(Cl)c2)C(C)(C)N1` showed an Inhibition of 66%.
Molecule `CCCCCCNC(=O)C1Cc2c([nH]c3ccc(C)cc23)C2(CCN(CCc3ccccc3)CC2)N1` (stereo not drawn) has an Inhibition of 31%.
In the case of `CC1C(c2cccc(Cl)c2)OCC(C)(C)N1C(=O)CCN1CCCCC1.Cl` (stereo not drawn), the Inhibition is reported as 2%.
`COc1cc(C2CCN(CCCCNC(=O)c3ccc(NC(=O)c4cc(C(F)(F)F)cc(C(F)(F)F)c4)cc3)CC2)ccc1OC(C)C` showed an Inhibition of 21%.
`COCCCNC(=O)C1CCN(C(c2ccc(Cl)cc2)c2ccc(Cl)cc2)CC1` was tested, and the Inhibition was 5%.
`CC(C)CC(=O)N1CCNC[C@@H]1C(=O)NCc1ccc(Cl)c(Cl)c1.O=C(O)C(F)(F)F` showed an Inhibition of 0%.
With `O=C(N[C@@H](Cc1ccccc1)C(=O)NCCN1CCCCC1)c1ccc(O)c(-c2cccc(C(F)(F)F)c2)c1` the Inhibition was 0%.
Work on `Cn1nccc1C(=O)NCCNCc1ccc(-c2ccc(-c3nc4cc(C(F)(F)F)ccc4[nH]3)cc2)cc1.O=C(O)C(F)(F)F` yielded an Inhibition of 35%.
`Cc1ccc2c(c1[N+](=O)[O-])N=NCC2Oc1ccccc1` (stereo not drawn) gave an Inhibition of 16%.
With `Cl.O=c1nc(NCCCNCc2cc3c(Cl)cc(Cl)cc3[nH]2)[nH]c2ccccc12` the Inhibition was 10%.
`N#Cc1cccc(CN2CCCN(Cc3cccc(C(=O)Nc4ccc(Cl)cc4)c3)CC2)c1.O=C(O)C(F)(F)F` gave an Inhibition of 46%.
For `CCOc1ccc2[nH]c(C)cc(=NN=Cc3ccccc3F)c2c1`, the Inhibition was 0%.
Molecule `COc1ccc(NC(=O)/C=C/c2ccccc2Cl)cc1OCCN1CCC(N2CCN(C)CC2)CC1` has an Inhibition of 19%.
For `CCN1CCCC(Nc2ccnc3cc4ccccc4cc23)C1` (stereo not drawn), the Inhibition was 38%.
`Cc1cccc2nc(-c3ccc(-c4ccc(NC(=O)C(C)CN(C)C)cc4)cc3)[nH]c12` (stereo not drawn) gave an Inhibition of 18%.
With `CS(=O)(=O)CCCNCc1ccc(-c2cc3c(Nc4ccc(OCc5ccccc5)cc4)ncnc3cn2)o1` the Inhibition was 10%.
Work on `CCOc1ccc(Cc2c(C)nc3nc(N)nc(N)c3c2C)cc1.Cl` yielded an Inhibition of 63%.
Work on `Cc1cc(CNCC2CCC(CNCCCc3ccccc3)CC2)ccc1O` (stereo not drawn) yielded an Inhibition of 25%.
With `CCNc1cc(C(=O)N[C@@H](Cc2ccccc2)[C@H](O)CNC(C)(C)Cc2ccccc2)cc(N2CCCC2=O)c1.O=CO` the Inhibition was 1%.
For `Br.CCCCCCn1c2c(c(=N)c3c1CCC3)CCC2`, the Inhibition was 32%.
In the case of `CC(C)CCn1c(Sc2ccc(C#N)c([N+](=O)[O-])c2)nnc1-c1ccccc1Cl`, the Inhibition is reported as 20%.
With `O=C(Cc1ccc(NC(=O)c2ccc(O)c(-c3ccc(Cl)c(Cl)c3)c2)cc1)NCCc1ccc(Cl)c(Cl)c1` the Inhibition was 0%.
`O=C(Nc1cccc(-c2nn3ccccc3c2-c2ccnc(Nc3cccc(-c4cnco4)c3)n2)c1)C1CCCCC1` was tested, and the Inhibition was 71%.
In the case of `CCOc1ccccc1N1CCN(CCCNC(=O)/C(=C/C=C/c2cc3cc(Cl)c(Cl)cc3[nH]2)OC)CC1`, the Inhibition is reported as 45%.
`CCN(CC)CCN(Cc1ccc(-c2ccc(C(F)(F)F)cc2)cc1)C(=O)Cn1c(CCc2ccc(F)c(F)c2F)nc(=O)c2ccccc21.O=C(O)C(O)C(O)C(=O)O` showed an Inhibition of 38%.
For `CN(c1ccc2c(c1)nc(NCc1ccccc1)n2C)c1ccnc(Nc2ccc(CS(C)(=O)=O)cc2)n1.Cl`, the Inhibition was 61%.
`COc1cc2s/c(=N\C(=O)c3cccc([N+](=O)[O-])c3)n(C)c2cc1OC` was tested, and the Inhibition was 5%.
`NCCc1cccc(-c2cnc3[nH]cc(-c4ccc(C(=O)O)cc4)c3c2)c1.O=C(O)C(F)(F)F` gave an Inhibition of 4%.
Molecule `Cc1cccc2nc(-c3cccc(-c4ccc(CNCc5cnn(-c6ccccc6)n5)cc4)c3)[nH]c12.O=C(O)C(F)(F)F` has an Inhibition of 20%.
Molecule `COc1ccc2nccc([C@@H](O)CN3CCC(NC(=O)c4ccc(CN5CCN(c6cccc(C)c6)CC5C)cc4)CC3)c2c1` (stereo partly drawn) has an Inhibition of 50%.
